# Laboratory results published in the supplement of paper PMC12340641.
# Where a name gives a salt, the structure may show the parent alone. ± gives the standard deviation of the averaged measurements.
# Tested on: HEK293FT dCK*-IKZF1
# Experiment: relative growth recovery (pomalidomide 10 uM = 100%, DMSO = 0%); higher = more growth rescue (IKZF1 fusion degradation)
# Conditions: compound concentration: 5 uM; AraC concentration: 0.3 uM; overnight pretreatment + 4 days AraC
# Method in brief: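 On day 5, whole-well imaging was used to count Hoechst 33342-stained nuclei of HEK293FT cells stably carrying a deoxycytidine kinase–IKZF1 fusion. These cells had received 5 μM compound 2 h after seeding, followed after overnight at 37 °C by a nucleoside suicide substrate at 0.3 μM plus medium for 4 days. Growth recovery was normalised on each plate against a reference degrader and vehicle, which defined 100% and 0%, and values are duplicate means from separate days.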
row,Compound,relative growth recovery [%]
1,Cn1c(NCCN(CCO)CCCc2ccc([N+](=O)[O-])cc2)cc(=O)n(C)c1=O [nifekalant],3.56
2,O=C1c2ccccc2-c2n[nH]c3cccc1c23 [pyrazolanthrone],-5.03
3,O=C(OC)C1=C(C)NC(C)=C(C(OCCCN3CCC(C4=CC=CC=C4)(C5=CC=CC=C5)CC3)=O)[C@@H]1[C@]2=CC=CC([N+]([O-])=O)=C2 [dexniguldipine],-5.83
4,C=CC(=O)c1ccc2ccccc2c1 [JAK3-inhibitor-V],0.695
5,COc1cc(/C=C/C(=O)CC(=O)/C=C/c2ccc(O)c(OC)c2)ccc1O [Curcumin],-6.48
6,CC(=NNc1nnc2c(n1)[nH]c1c(C)cccc12)c1ccccn1,-12.7
7,C=C1C(=O)O[C@H]2[C@H]1CC/C(C)=C/CC[C@@]1(C)O[C@@H]21 [parthenolide],-10.5
8,COc1cccc2c1C(=O)c1c(O)c3c(c(O)c1C2=O)C[C@@](O)(/C(CO)=N/NC(=O)CCCCCN1C(=O)C=CC1=O)C[C@@H]3O[C@H]1C[C@H](N)[C@H](O)[C@H](C)O1 [Aldoxorubicin],-14
9,C=C1/C(=C\C=C2/CCC[C@]3(C)[C@@H]([C@H](C)/C=C/C=C/C(O)(CC)CC)CC[C@@H]23)C[C@@H](O)C[C@@H]1O [Seocalcitol],6.88
10,CC[C@]1(O)C[C@H]2CN(CCc3c([nH]c4ccccc34)[C@@](C(=O)OC)(c3cc4c(cc3OC)N(C)[C@H]3[C@@](O)(C(=O)OC)[C@H](OC(C)=O)[C@]5(CC)C=CCN6CC[C@]43[C@@H]65)C2)C1 [Vinblastine Sulfate],-11.7
11,Oc1ccc(Cl)c2cccnc12,-1.79
12,C=CCc1ccc(O)c(-c2cc(CC=C)ccc2O)c1 [Magnolol],2.08
13,CO[C@H]1CC(O[C@@H]2/C(C)=C/C[C@@H]3C[C@@H](C[C@]4(CC[C@H](C)[C@@H](C5CCCCC5)O4)O3)OC(=O)[C@@H]3C=C(C)/C(=N/O)[C@H]4OC/C(=C\C=C\[C@@H]2C)[C@]43O)O[C@@H](C)C1O (some centres undefined),-2.14
14,O=C1N(c2ccccc2)c2ccccc2C1(Cc1ccncc1)Cc1ccncc1 [linopirdine],-3.48
15,COC(=O)Nc1nc2ccc(Sc3ccccc3)cc2[nH]1,-9.72
16,Cc1cc(NC(=O)C(c2ccccc2)N2CCCc3ccccc32)no1 (centres undefined),1.48
17,COc1ccc(Cl)cc1C(=O)NCCc1ccc(S(=O)(=O)NC(=O)NC2CCCCC2)cc1,3.14
18,Clc1ccccc1C(c1ccccc1)(c1ccccc1)n1ccnc1 [Clotrimazole],1.77
19,CN(C)c1ccc(C(=C2C=CC(=[N+](C)C)C=C2)c2ccc(N(C)C)cc2)cc1,-13.1
20,Cc1nc(-c2cccnc2)sc1C(=O)Nc1ccccc1-c1cn2c(CN3CCOCC3)csc2n1,-0.27

row,Compound,relative growth recovery [%]
1,CO[C@H]1/C=C/O[C@@]2(C)Oc3c(C)c(O)c4c(O)c(c(/C=N/N5CCN(C)CC5)c(O)c4c3C2=O)NC(=O)/C(C)=C\C=C\[C@H](C)[C@H](O)[C@@H](C)[C@@H](O)[C@@H](C)[C@H](OC(C)=O)[C@@H]1C,-2.5
2,COc1ccc(CN2CCN(C(c3ccc(F)cc3)c3ccc(F)cc3)CC2)c(OC)c1OC,0.625
3,Nc1nc(N)c2nc(-c3cccc(O)c3)cnc2n1,-2.13
4,CCc1nc(N)nc(N)c1-c1ccc(Cl)cc1 [Pyrimethamine],-1.87
5,COc1cnc(NS(=O)(=O)c2ccc(N)cc2)nc1,-3.84
6,CC(=O)Oc1ccccc1C(=O)Nc1ncc([N+](=O)[O-])s1 [Nitazoxanide],1.91
7,S=C(NCc1ccc2c(c1)OCO2)N1CCN(c2ncnc3c2oc2ccccc23)CC1 [Amuvatinib (MP-470)],-0.14
8,O=C(Nc1ccc2[nH]ccc2c1)c1ccccc1,-0.01
9,Cc1ccc(S(=O)(=O)N/N=C/c2cc(Br)ccc2O)cc1,2.03 ± 2.8
10,COc1cc([C@@H]2c3cc4c(cc3[C@@H](O[C@@H]3O[C@@H]5CO[C@@H](C)O[C@H]5[C@H](O)[C@H]3O)[C@H]3COC(=O)[C@H]23)OCO4)cc(OC)c1OP(=O)(O)O [Etoposide phosphate],-13
11,O=C1Nc2ccc(Cl)cc2[C@@](C#CC2CC2)(C(F)(F)F)O1 [Efavirenz],2.08
12,O=c1[nH]c(=O)n([C@H]2C[C@H](O)[C@@H](CO)O2)cc1F [Floxuridine],-9.7
13,CNCCC(Oc1ccc(C(F)(F)F)cc1)c1ccccc1 (centres undefined),0.235
14,Oc1cc(O)c2cc(O)c(-c3cc(O)c(O)c(O)c3)[o+]c2c1 [delphinidin],-1.78
15,C[n+]1c2cc(N)ccc2cc2ccc(N)cc21.Nc1ccc2cc3ccc(N)cc3nc2c1 [Acriflavine hydrochloride],-14
16,CN1CCC(=C2c3ccccc3Sc3ccccc32)CC1,-1.33
17,COc1ccc(NS(=O)(=O)c2ccc(N)cc2)nn1,-1.8
18,COc1ccc(CCN(C)CCc2ccc(OC)c(OC)c2)cc1OC,1.83
19,C=CC[C@@H]1/C=C(\C)C[C@H](C)C[C@H](OC)[C@H]2O[C@@](O)(C(=O)C(=O)N3CCCC[C@H]3C(=O)O[C@H](/C(C)=C/[C@@H]3CC[C@@H](O)[C@H](OC)C3)[C@H](C)[C@@H](O)CC1=O)[C@H](C)C[C@@H]2OC [Tacrolimus],12.2
